# AI-2 QS modul: Vibrio harveyi AI-2 quorum sensing modulation; activity change, % at 7.5 µM; 0.4% of 300,000 active; Vibrio harveyi JMH597 AI-2 luminescence/OD600 ratio, 9 h; hits give low values; strain lacks LuxN and CqsS sensors; 0 = neutral-control median; AID 2094; in the data active means activity change below about -75%, passing the limit was not always enough; inconclusive means no clear call, values can overlap the other calls;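 further: luminescence divided by OD600 gain over 9 h not by final OD600 alone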
# eIF4H inh: inhibitors of RNA binding by human eIF4H; 0.94% of 290,000 active; eIF4H fluorescence polarization binding assay; inhibition, % at 35 µM;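 further: calls also rest on retests at 20 µM and on dose response follow-up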
# PHOSPHO1 inh: blocks human PHOSPHO1 phosphatase activity; recombinant PHOSPHO1, absorbance phosphatase assay; 1.1% of 290,000 active; Q8TCT1; inhibition, % at 13.3 µM; in the data active means inhibition above about 60%
# Target sequence (Q8TCT1 whole entry, looked up): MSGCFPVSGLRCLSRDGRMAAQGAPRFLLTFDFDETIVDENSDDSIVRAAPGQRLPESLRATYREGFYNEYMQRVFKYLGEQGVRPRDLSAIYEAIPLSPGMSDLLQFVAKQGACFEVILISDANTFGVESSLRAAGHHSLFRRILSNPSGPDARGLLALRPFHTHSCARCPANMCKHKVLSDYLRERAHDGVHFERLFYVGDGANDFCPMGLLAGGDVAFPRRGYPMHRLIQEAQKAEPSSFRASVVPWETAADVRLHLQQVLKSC
# PABP1 MLLE inh: inhibitors of microRNA-mediated deadenylation, human PABP1 MLLE binding. P11940. GST-MLLE / FITC-PAM2 fluorescence polarization. inhibition, % at 20 µM. 0.36% of 360,000 active. AID 588489; in the data active means inhibition above about 35%, passing the limit was not always enough;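 further: plate controls were DMSO wells with GST-MLLE for no effect and wells lacking GST-MLLE protein for full effect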
# PABP FP inh: blocks human PABP binding to poly(A) RNA; P11940; fluorescence polarization; calls only at 35 µM; 1% of 290,000 active; AID 2014;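 further: calls also rest on retests at 20 µM and on dose response follow-up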
# ABCB6 inh MLPCN: blocks the human ABCB6 transporter | fluorescence ratio to DMSO, % at 10 µM | K562-ABCB6 porphyrin accumulation, flow cytometry, 1 h; hits give low values | 0.19% of 360,000 active;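 active means fluorescence ratio to DMSO below 75%, the collection mean minus 3 SD; inconclusive means too few cells collected in the well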;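 further: signal is porphyrin accumulated inside mitochondria; 100% equals median channel fluorescence of DMSO control wells; lower ratio means ABCB6 inhibition with less porphyrin fluorescence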
# Numbers without * were called inactive; i = inactive; ? = inconclusive; . = no result shown; + = active, no number. Sampled rows, rich in hits. Any-hit rate of the full collection: about 2.6%. Unless noted, how the calls were made is not given here.
SMILES,AI-2 QS modul,eIF4H inh,PHOSPHO1 inh,PABP1 MLLE inh,PABP FP inh,ABCB6 inh MLPCN
C=CCn1c(Cn2c(-c3cnccn3)nc3ccccc32)nc2ccccc21,.,.,.,.,.,94
O=C(NCCN1CCC(n2c(=O)[nH]c3ccccc32)CC1)c1cccc(F)c1,.,.,.,.,.,94
CC(C)CN(C(=O)COC(=O)c1cc2c(s1)CCC2)C1CCS(=O)(=O)C1 (centres undefined),32,86*,3,1,+,95
COc1ccc(NC(=S)NC(NC(=O)c2ccc(Cl)cc2Cl)C(Cl)(Cl)Cl)c([N+](=O)[O-])c1 (centres undefined),21,-11,7,36*,i,90
COCCCn1cnnc1SCc1nc2sc(C(C)=O)c(C)c2c(=O)[nH]1,16,23,-20,-67,i,98
CC(C)=CCn1c2ccc(NC(=S)NC3CC3)cc2c(=O)n1C,.,.,.,20,.,87
Cc1ccccc1C1(O)c2ccccc2-c2ccccc21,.,.,.,6,.,100
CCc1nc2ccc(C(=O)N3CCN(C(=O)c4ccco4)CC3)cn2c1N(C)C(=O)c1cccc(OC)c1,.,.,.,-13,.,99
C/C=C1\NC(=O)[C@H](C)NC(=O)[C@@H](NC(=O)[C@H](Cc2ccc(O)cc2)NC(=O)[C@@H](NC(=O)/C(C)=C/C)C(C)C)[C@@H](C)OC(=O)[C@H](CC(C)C)NC(=O)[C@@H](CCC(=O)O)NC1=O,.,.,.,2,.,96
Cc1cc(C)n(CCc2nc(-c3ccco3)cs2)n1,5,51*,41,11,+,95
c1ccc(SC23CCCCN(CCC2)C32OCCO2)cc1 (centres undefined),.,.,.,.,.,95
O=[N+]([O-])c1ccccc1/C=C/C=N/n1c(-c2ccccc2)n[nH]c1=S,-8,0,-17,-12,i,103
Cc1onc(-c2ccccc2)c1C(=O)N/N=C/c1ccc([N+](=O)[O-])s1,?,58*,-1,12,+,104
O=C1NC[C@H](Cc2ccc(O)cc2)N(C[C@@H]2CCCN2C[C@H](Cc2ccc(O)cc2)N2C[C@H](Cc3ccccc3)N(CCc3ccccc3)C(=O)C2=O)C1=O,.,.,.,.,.,96
CCC(C)C(=O)Nc1nc(C)c(-c2csc(Nc3cc(Cl)ccc3OC)n2)s1 (centres undefined),8,-3,91*,11,i,98
O=C(NCc1ccccc1)OC1CC2CC1[C@H]1CCCCN1C2=O (some centres undefined),.,.,.,.,.,105
S=C(Nc1ccccc1)Nc1nc2ccccc2n1CCOc1ccccc1,26,0,11,29,i,99
Cc1ccc2sc(C)[n+](CCCS(=O)(=O)[O-])c2c1,11,-7,-20,27,i,98
CCC1(CC)Cc2ccccc2-c2nc(-c3ccccc3)oc(=O)c21,2,-10,-18,-4,i,70*
O=C(c1ccco1)[C@@H]1[C@@H]2C(=O)N(c3ccc(Br)cc3)C(=O)[C@@H]2C2c3ccccc3C=CN21 (some centres undefined),.,55,68*,21,i,96
NNc1ccc(Cl)c(C(=O)O)c1,9,0,88*,32,i,98
Cc1nc(CNC(=O)CC2C(=O)NCCN2Cc2ccc(F)cc2)cs1 (centres undefined),9,8,66*,13,i,105
CC(=O)N(C)c1ccc(NC(=S)Nc2ccccc2)cc1,-5,18,8,14,i,101
COc1ccc(SC[C@H](C)CN2CC[C@H](C(C)(C)C)CCC2=O)cc1,.,.,.,40*,.,98
CC(C)(C)c1ccc(C(=O)N2CCC2(C)C(=O)Nc2cnc3ccccc3c2)cc1 (centres undefined),.,.,.,-1,.,101
SMILES,AI-2 QS modul,eIF4H inh,PHOSPHO1 inh,PABP1 MLLE inh,PABP FP inh,ABCB6 inh MLPCN
CCCCNC(=O)C1c2ccccc2OCC(=O)N1Cc1cccnc1 (centres undefined),.,.,.,.,.,97
Cc1ncccc1C(=O)N1CCCC(c2cc(C(=O)Nc3ccc(C(C)(C)C)cc3)no2)C1 (centres undefined),.,.,.,10,.,100
O=C(O)c1ccc(-n2c(-c3cc(-c4ccco4)[nH]n3)n[nH]c2=S)cc1,3,87*,-23,1,+,104
Brc1ccc(CSc2nnc(-c3ccco3)o2)cc1,-60,-1,-21,7,i,99
CCOc1ccc2[nH]c(=O)c(CN(Cc3nnnn3Cc3ccco3)C3CCCCC3)cc2c1,20,57*,-37,29,+,103
Cc1ccccc1NC(=O)CSc1ccsc1[N+](=O)[O-],24,?,1,7,+,102
CCC(C(=O)NCCC(C)C)n1ccc2cc(S(=O)(=O)N3CCCCC3)ccc21 (centres undefined),26,-8,63*,-6,i,80
COc1ccc(N2Cc3cccc(C(=O)N4CCOCC4)c3C2=O)cc1,10,-11,-3,-17,i,79
CN(NC(=O)c1ccco1)c1nc2ccccc2nc1C(F)(F)F,10,+,20,2,+,100
O=C(CN1C(=O)c2ccccc2S1(=O)=O)Nc1ncccn1,21,.,.,6,.,92
CSc1ncc(C(=O)O)n1-c1ccc(F)cc1,21,3,-3,9,i,98
COc1cc(NC(=S)Nc2ccc(OC(F)F)cc2)cc(OC)c1,12,-4,0,41*,i,100
CC1CCN(S(=O)(=O)c2ccc(NC(=O)CN3C(=O)NC(C)(c4ccccc4)C3=O)cc2)CC1 (centres undefined),-79*,.,.,-47,.,92
Cc1ccc2nc(NC(=O)CCn3c(=O)sc4ccccc43)sc2c1,17,5,-6,1,i,72*
Cc1cc(O)c(/C=N/Nc2ccc(Cl)cc2)c(=O)o1,-7,5,-106,-3,i,118
Cc1ccc(C(=O)N/C(=C/c2ccco2)C(=O)Nc2cccc(C(=O)O)c2)cc1,9,25,14,.,i,.
O=C1S/C(=C/c2ccc(N3CCOCC3)o2)C(=O)N1Cc1c(F)cccc1Cl,21,124,69*,-84,i,275
COc1cc(C(=O)NC2=NCCS2)cc(OC)c1OC,8,-6,17,3,i,86
CCSc1ccc2nnc(-c3cccc(F)c3)n2n1,11,2,94*,-12,i,103
N#CC1=C(N)SC(N)=C(C#N)C1CCC1CCCCC1,73,122,37,.,+,.
CC(C)(C)/C(O)=C(/C#N)c1nc2ccccc2[nH]1,9,7,5,4,i,97
CC(C)(C)c1cn(-c2ccccc2)c(=S)[nH]1,24,-9,76*,-29,i,98
CN(C)c1cccc(NC(=O)C2Cc3c(-c4cccnc4)ccnc3O2)c1 (centres undefined),.,.,.,4,.,160
O=S1(=O)CC(N2CCCCC2)CN1CCc1ccccc1 (centres undefined),.,.,.,8,.,100
CCOC(=O)CSc1nnc(Cc2ccc(OC)cc2)n1-c1ccccc1,7,-2,79*,-84,i,97
C=C(C)C(=O)Nc1cccc(C2=NOC3(C2)C[C@H](C(N)=O)N(C(=O)c2ccccc2C(=O)c2ccccc2)C3)c1 (some centres undefined),10,98*,48,1,+,94

# Screening data from PubChem.
